This is a sample that favours compounds with a hit; in the whole collection about 6.1% have one here.
TGFb inhibitor: TGF-b pathway inhibition. HepG2 CAGA-GFP TGF-b/SMAD3 reporter, GFP fluorescence, 18 h; TGF-beta stimulated, 500 pg/mL final. Potency, µM (top dose mostly 46.1 µM), without a hit: at the top dose activity, negative = inhibition, actives largely listed as inhibitors. actives 1.2% (n = 410,000). AID 588855; further: on the % scale 0 is the no-effect control and ±100 the full control effect; nearly all actives have a fitted effect of over 65% in size
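HEPG2 CAGA-GFP cells (1000/well, DMEM with 1% FBS) were pre-incubated 2 h at 37 degrees C, given compound by pin tool, then stimulated with TGF-beta at 500 pg/mL final for 18 h before per-cell GFP fluorescence imaging.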
VP16 counter: inhibits Gal4-VP16 luciferase reporter, ROR gamma counter-screen; Potency, µM (top dose mostly 53.6 µM), for inactives: at the top dose activity, negative = inhibition, hits mostly inhibitors; AID 2546; actives 3.5% (n = 310,000); Drosophila S2 Gal4-VP16 UAS-luciferase, luminescence, 20 h;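 further: Gal4-VP16 expression switched on by copper sulfate through the metallothionein promoter; on the % scale 0 is the no-effect control and ±100 the full control effect; nearly all actives have a fitted effect of over 50% in size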
HepG2 viability: kills HepG2 cells in TGF-b inhibitor counter-screen. AID 588856. HepG2 CAGA-GFP viability, ATP luminescence, 18 h. Potency, µM (doses to about 46.1 µM), inactives show at the top dose activity change, negative = cytotoxicity, actives largely listed as cytotoxic. actives 0.76% (n = 410,000)
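CellTiter-Glo luminescence gave cytotoxicity after 18 hours at 37 degrees C. The cells were HepG2 CAGA-GFP in 1% FBS DMEM, stimulated with 500 pg/mL TGF-beta after compound addition. %Activity was normalised to no-cell wells (complete cell-killing) and DMSO (no toxicity), and curves were fitted and classified.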
ATXN2 expr inh: reduces ATXN2 reporter expression in HEK-293 cells; actives 0.72% (n = 360,000); Potency, µM (highest dose often 57 µM), without a hit: top-dose activity change, negative = inhibition, usual class: inhibitors; HEK-293 ATXN2-luciferase reporter, luminescence, 24 h; AID 1745845; further: on the % scale 0 is the no-effect control and ±100 the full control effect; nearly all actives have a fitted effect of over 55% in size
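qHTS (up to 57 uM final) was run with 24 h compound exposure of reporter cells at 37 °C. Each well was multiplexed: SteadyGlo luminescence measured ATXN2-luciferase expression after a fluorogenic Gly-Phe-AFC viability readout (25 uM final).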
ATXN viability: reduces viability in counter-screen for ATXN expression inhibitors; S2 cells (HEK-293 line with an ATXN2-luciferase reporter) viability, CellTiter-Fluor protease fluorescence, 24 h; Potency, µM (doses to about 56.7 µM), hits mostly cytotoxic; actives 0.49% (n = 400,000); further: nearly all actives have a fitted effect of over 40% in size
RORgamma inh: blocks mouse ROR gamma transcriptional activity | P51450 | Drosophila S2 Gal4-RORgamma UAS-luciferase reporter, 20 h | Potency, µM (series often up to 53.6 µM), without a hit: at the top dose activity change, negative = inhibition, hits mostly inhibitors | actives 5.4% (n = 310,000) | AID 2551; further: on the % scale 0 is the no-effect control and ±100 the full control effect; nearly all actives have a fitted effect of over 60% in size
Target sequence (P51450 whole entry, looked up, the tested form may be a part): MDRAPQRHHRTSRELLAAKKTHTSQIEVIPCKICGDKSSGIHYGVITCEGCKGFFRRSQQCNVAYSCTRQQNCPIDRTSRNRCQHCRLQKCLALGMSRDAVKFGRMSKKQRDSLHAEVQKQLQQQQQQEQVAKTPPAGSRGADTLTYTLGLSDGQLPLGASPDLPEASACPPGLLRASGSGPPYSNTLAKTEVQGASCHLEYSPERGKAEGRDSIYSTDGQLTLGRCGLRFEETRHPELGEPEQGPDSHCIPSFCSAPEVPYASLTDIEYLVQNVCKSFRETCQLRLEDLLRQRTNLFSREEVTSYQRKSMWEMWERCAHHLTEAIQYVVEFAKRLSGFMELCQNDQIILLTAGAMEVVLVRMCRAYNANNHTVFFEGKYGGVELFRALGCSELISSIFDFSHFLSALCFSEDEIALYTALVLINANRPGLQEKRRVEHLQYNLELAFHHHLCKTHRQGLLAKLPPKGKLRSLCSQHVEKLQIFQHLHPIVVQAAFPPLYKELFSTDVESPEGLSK
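Using a luciferase readout, inhibitors were identified by reduced reporter activity in Drosophila cells coexpressing a copper-inducible Gal4–ROR gamma fusion and UAS-driven Photinus luciferase, incubated 20 hr after 700 uM copper sulfate.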
An asterisk follows results filed as active; i = inactive; ? = inconclusive; · = no result shown; [ ] = dose if it differs, or a comment. The call rests on the fitted dose curve; in most records, active means well fitted curve in the direction sought with a large enough effect; inconclusive means small, poorly fitted or top-dose-only effect, or another doubt; inactive means no such curve, though single readings can be large; an effect the other way counts as inactive or inconclusive. Potency means the concentration at half of the fitted maximal effect.

SMILES	TGFb inhibitor	VP16 counter	HepG2 viability	ATXN2 expr inh	ATXN viability	RORgamma inh
COc1ccc(-n2c(-c3ccc(Br)cc3)nc(=S)c3c2CCCC3)cc1	0%	10µM*	18%	-3%	i	7.9µM*
C[C@H](CO)N1C[C@H](C)[C@@H](CN(C)C(=O)NC2CCCCC2)Oc2c(NC(=O)Nc3ccc(C(F)(F)F)cc3)cccc2C1=O	14µM*	·	-41%	?	?	·
C[C@H]1CN([C@@H](C)CO)C(=O)c2cccc(NC(=O)Nc3ccc(C(F)(F)F)cc3)c2O[C@@H]1CN(C)Cc1ccc(Cl)c(Cl)c1	?	·	13µM*	0%	14µM*	·
Cc1cc(C)nc(S[C@@H]2C[C@@H](C(=O)N3CCCN(C)CC3)N(Cc3cc(F)ccc3F)C2)n1	·	·	·	·	i	·
Cc1ccc(S(=O)(=O)NC(Cc2ccccc2)C(=O)NN)cc1 (stereo not given)	13%	4%	5%	1%	i	-17%
CCOCCn1c(C2CCN(CCc3ccc(C(C)(C)C(=O)O)cc3)CC2)nc2ccccc21	·	·	·	0%	i	·
CCOc1ccc(N(CC(=O)Nc2ccccc2Cl)S(C)(=O)=O)cc1	-13%	7%	-6%	·	?	3%
COc1cc(/C=N/N=C2/NC(=O)C(CC(=O)O)S2)ccc1OCc1cccc(Cl)c1 (stereo not given)	0%	3%	-5%	21%	i	-11%
CCOc1ccc(NC(=O)Cn2c(=O)cc(C)c3c(C)nn(-c4ccc(CC)cc4)c32)cc1	-8%	·	-25%	6%	i	·
COc1ccc(OC)c(NC(=O)Cn2cc(C=O)c3ccccc32)c1	10µM*	-6%[10 µM]	-30%	-7%	i	24%
Cc1ccccc1/C=N/n1c(C2CCCCC2)n[nH]c1=S	-29%	?	-32%	-1%	i	16µM*
CO[C@@H]1COC(=O)[C@H](C)NC(=O)C/C=C\[C@@H](C)[C@@H](NS(=O)(=O)c2ccc(C)cc2)COC(=O)C/C=C\[C@@H]1C	·	-1%[10 µM]	·	·	·	-1%[10 µM]
O=C(/C=C/c1cccs1)NC(=S)Nc1ccccc1	-21%	8.9µM*	-25%	42%	i	3.2µM*
O=C(c1ccccc1Cl)N1CCCC(c2nc3c(nnn3Cc3ccc(F)cc3F)c(=O)[nH]2)C1 (stereo not given)	-20%	·	-24%	-6%	i	·
O=C(Nc1cccc2ccccc12)c1ccc([N+](=O)[O-])o1	?	13µM*	-128%	·	i	?
C(=Nc1ccc(/C=C/c2ccnc3ccccc23)cc1)c1ccco1	-2%	·	-30%	·	·	·
Cc1ccc(/C=N/n2c(-c3ccccc3)n[nH]c2=S)cc1	-25%	2.8µM*	-21%	-9%	i	?
CC1=C(c2ccc(C(C)C)cc2)S(=O)(=O)NC1=NCc1ccccc1C	-8%	·	-26%	·	·	·
COc1ccccc1N1CCN(C(=O)c2cc3c(=O)oc4ccc(C)cc4c3s2)CC1	9%	·	-1%	0%	i	·
CC(=O)c1ccc(-c2ccc(-c3cc(=O)oc4c(C(C)C)ccc(C)c34)cc2)cc1	-36%	11µM*	-4%	?	i	?
O=C1NC2(CCCC2)N=C1c1ccc(Cl)cc1	-25%	3%	14%	15%	i	31%
Cc1nn2c(C)c(C(=O)NCc3ccco3)cnc2c1-c1ccccc1	3%	·	0%	·	·	·
C[C@H](NC(=O)c1nc[nH]c1C(=O)N[C@@H](C)C(=O)OCc1ccccc1)C(=O)OCc1ccccc1	?	?	-15%	-8%	i	13µM*
CCOC(=O)N1CCN(C(=O)c2cc(COc3ccc4ncccc4c3)on2)CC1	-5%	7.1µM*	-19%	?	i	?
CCOc1ccc(NC(=S)N(CCCN2CCOCC2)Cc2cn(C)c3ccccc23)cc1	-2%	?	-33%	-37%	i	13µM*
SMILES	TGFb inhibitor	VP16 counter	HepG2 viability	ATXN2 expr inh	ATXN viability	RORgamma inh
CCOC(=O)N/N=C/c1cn(CCCOc2ccccc2)c2ccccc12	15%	-21%	14%	-12%	i	5%
Nc1cccc(/C=C2\C=Cc3ccccc32)c1	11%	·	1%	·	·	·
CCC(/C=C1\Sc2ccc(OC)cc2N1CCO)=C\c1sc2ccc(OC)cc2[n+]1CCO	0%	?	-1%	?	·	28%
NC(=S)Cc1nc(-c2ccc(Cl)cc2)cs1	-10%	?	-68%	-3%	?	5µM*
Nc1nc2c(c(=O)[nH]1)N(C=O)C(CNc1ccc(C(=O)N[C@@H](CCC(=O)O)C(=O)O)cc1)CN2 (stereo not given in full)	·	·	·	·	i	·
CCOc1ccc(CNC(=O)c2ccc3c(c2)nc2n3CCC(C)C2)cc1OC (stereo not given)	0%	·	-2%	·	·	·
Cc1cccc(C(C)C)c1NC(=O)C1CCCN1S(=O)(=O)c1cccc2nsnc12 (stereo not given)	?	·	-8%	-17%	i	·
COC(=O)Cc1[nH]n(-c2nc3ccccc3s2)c(=O)c1C(C)=Nc1ccc(Cl)cc1	-12%	-20%	-9%	·	i	11µM*
CC(C)CN1CCN(C(=O)COC(=O)c2ccc(S(C)(=O)=O)c([N+](=O)[O-])c2)CC1	4.5µM*	·	4.5µM*	-27%	32µM*	·
CC1=NN(C(=O)COc2ccccc2)C(O)(c2cccnc2)C1 (stereo not given)	-22%	0%	-2%	·	i	5%
CCOC(=O)c1c(C)oc2c(F)c(F)c(F)c(F)c2c1=O	-25%	4%	-6%	32µM*	?	?
Cc1c(C)n(Cc2ccccc2)c2ccc(C(=O)O)cc12	29%	·	11%	-23%	·	·
N/C(=N\OC(=O)C(c1ccccc1)c1ccccc1)c1ccccn1	5%	-11%	1%	-8%	?	?
O=C(Nc1nnc(-c2ccccc2Cl)o1)c1ccco1	17%	5µM*	-6%	0%	i	2.8µM*
O=C(NNC(=S)NC(=O)c1cccs1)c1ccc(O)cc1	0%	11µM*	2%	6%	i	7.9µM*
CCN(CC)CCCN=Cc1c(-c2ccccc2)[nH]n(-c2nc3ccccc3s2)c1=O	1%	-7%	6%	-13%	i	?
CCOc1ccc(NC(=S)NC(=O)c2ccco2)cc1	-15%	?	-10%	·	i	6.3µM*
O=C(NC(=S)N1CCN(Cc2ccc3c(c2)OCO3)CC1)c1cccc(Br)c1	?	0.63µM*	-27%	?	i	0.56µM*
O=C(Nc1cccc(C(F)(F)F)c1)c1cc(S(=O)(=O)N2CCCC2)c[nH]1	-9%	·	-24%	-11%	i	·
Cc1cccc(NC(=S)N(CCN(C)C)C(C)c2cccnc2)c1 (stereo not given)	-5%	-8%[10 µM]	-5%	-18%	i	-35%
CC(C)c1ccc(NC(=O)C2CCN(S(=O)(=O)c3cccc4nonc34)CC2)cc1	-6%	·	-5%	-20%	?	·
COc1cc(/C=C2\SC(=S)N(NC(=O)c3ccc(O)c(OC)c3)C2=O)ccc1O	27%	?	-21%	76%	?	7.1µM*
COc1ccc(OC)c2[nH]c(C(=O)N/N=C/c3ccccc3O)cc12	?	5µM*	-12%	·	i	4µM*

Source: PubChem (National Center for Advancing Translational Sciences (NCATS))
